According to the supplement of paper PMC12350171:
Structures can show the parent of a compound that is named as a salt.

How the values were obtained:
Conditions in all cases: 20 µM
[1] = system: Haemophilus parainfluenzae; test: growth AUC normalised to DMSO control (fraction of control); higher = less growth inhibition, active = hit call of the paper
How it was run: (§1)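 Hemin and NAD were added to the medium for Haemophilus parainfluenzae. All pathogens, after two anaerobic passages, were inoculated at a starting OD578 of 0.01 into pre-reduced mGAM plates with 20 μM compound and 1% DMSO under breathable seals, and OD578 was read hourly for 24 h in three biological replicates. AUC of each growth curve was obtained with the trapezoidal rule up to the exponential-to-stationary transition and normalised to DMSO controls from the same plate.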

[2] = system: Salmonella enterica typhimurium; test: as above
How it was run: as §1

Shigella flexneri = test: as above
How it was run: as §1

Vibrio cholerae = test: as above
How it was run: as §1

[3] = system: Yersinia pseudotuberculosis; test: as above
How it was run: as §1

P. vulgatus RND KO = test: growth AUC normalised to DMSO control (median) (fraction of control); higher = less growth inhibition, active = hit call of the paper
How it was run: (§2)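 In 96-well plates of mGAM seeded at OD578 0.01, strains that had been passaged twice overnight without oxygen were exposed to approved-drug library compounds at 20 μM with 1% DMSO. Hourly OD578 readings were taken for 24 h in an anaerobic incubator. The trapezoidal-rule area under the curve, with curves truncated at entry into stationary phase, was expressed relative to same-plate vehicle wells as the median of three biological replicates.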

P. vulgatus WT = test: as above
How it was run: as §2

[4] = system: S. enterica typhimurium WT; test: as above
How it was run: as §2

[5] = system: S. enterica typhimurium tolC KO; test: as above
How it was run: as §2

Measured: growth AUC normalised to DMSO control
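Throughout, for growth AUC normalised to DMSO control (median): active when median AUC fell below 0.1.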

COc1cccc(C2(O)CCCCC2CN(C)C)c1 (stereo not drawn) [Tramadol hydrochloride]
inactive: [1] 0.971 | [2] 0.98 | Shigella flexneri 0.992 | Vibrio cholerae 0.983 | [3] 0.994 | P. vulgatus RND KO 0.988 | P. vulgatus WT 0.989 | [4] 0.986 | [5] 0.986

CC(C)[N+](C)(CCC(C(N)=O)(c1ccccc1)c1ccccc1)C(C)C [Isopropamide iodide]
inactive: [1] 0.981 | [2] 0.998 | Shigella flexneri 1 | Vibrio cholerae 1 | [3] 0.991 | P. vulgatus RND KO 0.995 | P. vulgatus WT 1.02 | [4] 1 | [5] 0.993

c1ccc2c(c1)OCC(C1=NCCN1)O2 (stereo not drawn) [Idazoxan hydrochloride]
inactive: [1] 1.01 | [2] 1.02 | Shigella flexneri 1.02 | Vibrio cholerae 1.02 | [3] 0.982 | P. vulgatus RND KO 0.997 | P. vulgatus WT 0.98 | [4] 0.999 | [5] 0.998

NCC1(CC(=O)O)CCCCC1 [Gabapentin]
inactive: [1] 0.891 | [2] 1.01 | Shigella flexneri 1.05 | Vibrio cholerae 1.03 | [3] 1.01 | P. vulgatus RND KO 1.04 | P. vulgatus WT 1.04 | [4] 1.01 | [5] 1.01

CCN(C)C(=O)Oc1cccc([C@H](C)N(C)C)c1 [Rivastigmine]
inactive: [1] 1.13 | [2] 1.04 | Shigella flexneri 1.02 | Vibrio cholerae 1.11 | [3] 1.04 | P. vulgatus RND KO 1.01 | P. vulgatus WT 1.03 | [4] 1.01 | [5] 1.02

CN1C[C@H](C(=O)N[C@]2(C)O[C@@]3(O)[C@@H]4CCCN4C(=O)[C@H](Cc4ccccc4)N3C2=O)C[C@@H]2c3cccc4[nH]cc(c34)C[C@H]21 [Dihydroergotamine tartrate]
inactive: [1] 1.04 | [2] 0.978 | Shigella flexneri 0.994 | Vibrio cholerae 1.02 | [3] 1.01 | P. vulgatus RND KO 0.989 | P. vulgatus WT 0.996 | [4] 1 | [5] 0.984

CN1[C@@H]2CC[C@H]1C[C@@H](OC(=O)[C@H](CO)c1ccccc1)C2 [(L) Hyoscyamine]
inactive: [1] 0.945 | [2] 0.983 | Shigella flexneri 1.04 | Vibrio cholerae 1.05 | [3] 1.01 | P. vulgatus RND KO 1 | P. vulgatus WT 1 | [4] 1.01 | [5] 1

CNCC(O)c1ccc(O)cc1 (stereo not drawn) [Synephrine]
inactive: [1] 1.04 | [2] 1.01 | Shigella flexneri 1.05 | Vibrio cholerae 1.03 | [3] 1.01 | P. vulgatus RND KO 0.984 | P. vulgatus WT 0.984 | [4] 1 | [5] 0.999

CCCC(C)C1(CC)C(=O)NC(=O)NC1=O (stereo not drawn) [Pentobarbital]
inactive: [1] 1.02 | [2] 1.01 | Shigella flexneri 1.05 | Vibrio cholerae 0.999 | [3] 0.986 | P. vulgatus RND KO 1.05 | P. vulgatus WT 1.06 | [4] 1.01 | [5] 0.999

CN(C)C(=O)Oc1cccc([N+](C)(C)C)c1 [Neostigmine bromide]
inactive: [1] 1 | [2] 1 | Shigella flexneri 0.994 | Vibrio cholerae 1.01 | [3] 0.916 | P. vulgatus RND KO 1 | P. vulgatus WT 0.997 | [4] 1 | [5] 1.01

CC(=O)O[C@H]1C[C@H](O[C@H]2[C@@H](O)C[C@H](O[C@H]3[C@@H](O)C[C@H](O[C@H]4CC[C@@]5(C)[C@H](CC[C@@H]6[C@@H]5C[C@@H](O)[C@]5(C)[C@@H](C7=CC(=O)OC7)CC[C@]65O)C4)O[C@@H]3C)O[C@@H]2C)O[C@H](C)[C@H]1O[C@@H]1O[C@H](CO)[C@@H](O)[C@H](O)[C@H]1O [Lanatoside C]
inactive: [1] 1.04 | [2] 1.01 | Shigella flexneri 1.01 | Vibrio cholerae 1.02 | [3] 0.984 | P. vulgatus RND KO 1.01 | P. vulgatus WT 1.06 | [4] 1.01 | [5] 0.997

CN[C@@H]1C[C@@H](c2ccc(Cl)c(Cl)c2)c2ccccc21 [Indatraline hydrochloride]
inactive: [1] 1.04 | [2] 1.02 | Shigella flexneri 1.05 | Vibrio cholerae 1 | [3] 1.02 | P. vulgatus RND KO 0.973 | P. vulgatus WT 1.08 | [4] 0.996 | [5] 0.95
